According to PubChem BioAssay AID488890 (Southern Research Specialized Biocontainment Screening …, 2010):
Out of some 320,000 compounds screened, about 1,300 (0.41%) were called active. Roughly 3% stayed inconclusive and do not appear here. No rule for the calls is given here. The list is a sample of the results. Results with a measured potency or affinity are listed apart.

Experiment: growth inhibition of non-replicating M. tuberculosis (AID 488890);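 also: plate controls were DMSO cells for no effect and high antibiotic wells for full effect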
Details: Mycobacterium tuberculosis non-replicating, at 25 µM, stronger effect = higher value

Row | Compound | inhibition [%]
1 | COc1ccc(/C=N/Nc2cc(C)nc(N3CCOCC3)n2)cc1 | -21.2
2 | Cc1ccc(/C=N/Nc2cc(C)nc(N3CCOCC3)n2)cc1 | 5.46
3 | COc1ccc(/C=N/Nc2cc(C)nc(N)n2)cc1 | 27.6
4 | Cc1cc(N/N=C/c2ccc(F)cc2)nc(NCc2ccccc2)n1 | 60.8
5 | O=C(O)CC(NC(=O)c1cccc(F)c1)c1ccc(OC2CCCC2)cc1 (configuration not stated) | -8.15
6 | CCCCC(=O)Nc1ccc(C(=O)c2ccccc2)cc1 | -5.55
7 | CCn1cc(CNC(=S)Nc2cccc(Cl)c2C)cn1 | 72.5
8 | C/C=C\C(=O)Nc1cccc(C2=NOC3(C2)C[C@@H](C(N)=O)N(C(=O)C2(C)CC2)C3)c1 (some centres not stated) | 2.93
9 | CC(=O)Nc1ccc(NC(=O)CN(C)S(=O)(=O)c2ccc3nc(C)sc3c2)cc1 | 6.18
10 | CCC(=O)Nc1nc2c(OC)ccc(C)c2s1 | -15
11 | COc1ccc(OC)c2sc(NC(=O)CCSc3ccccc3)nc12 | 14.7
12 | COc1ccc(CNC(=O)C(=O)NCC2OCCN2S(=O)(=O)c2ccc3c(c2)OCCO3)cc1 (configuration not stated) | -1.2
13 | CCOc1ccc(NC(=O)CCNS(=O)(=O)c2ccc3c(c2)CC(C)N3C(C)=O)cc1 (configuration not stated) | -1.02
14 | CCOC(=O)C1CCN(Cc2ccc(OCc3ccccc3)c(OC)c2)CC1 | 6.11
15 | CCN1C(=O)N/C(=C/c2ccc(Sc3ccc(C)cc3)o2)C1=O | 39.1
16 | Cc1ccc(N2NC(=O)/C(=C/c3ccc(-c4ccc(Cl)c(C(=O)O)c4)o3)C2=O)cc1 | 26.2
17 | CC1=CN2C(=N)/C(=C/c3ccc(Sc4ccc(C)cc4)o3)C(=O)N=C2S1 | -10.5
18 | O=C1NN(c2ccccc2)C(=O)/C1=C/c1ccc(-c2ccc(C(=O)O)cc2)o1 | 37.2
19 | CCN(CC)C(=O)COc1ccc(-c2ccccc2)cc1 | 37.2
20 | CC(NC(=O)COc1ccc(Br)cc1)C1CCCO1 (configuration not stated) | 0.437
21 | CC(C)C(C)NC(=O)COc1ccc(-c2ccccc2)cc1 (configuration not stated) | -4.32
22 | COc1ccc(CCC(=O)NC(C)C2CCCO2)cc1 (configuration not stated) | -3.51
23 | CCC(CC)n1[nH]c(=O)c2c(C)cc(C)nc21 | -4.61
24 | CCCc1nc(SCC(=O)NC2CC2)c2c(C)c(C)sc2n1 | 6

Row | Compound | inhibition [%]
25 | CC[C@@]12C(=O)N(c3cccc(Br)c3)C(=O)N1[C@H](c1cccc(C)c1)[C@@H]1C(=O)N(Cc3ccccc3)C(=O)[C@@H]12 | 23.5
26 | O=C(c1ncc[nH]1)c1cccs1 | -0.79
27 | CCOC(=O)C1CCCN(Cc2ccccc2Cl)C1 (configuration not stated) | 21.6
28 | CC(NCc1ccc(Cl)cc1)C(O)c1ccccc1 (configuration not stated) | 12.6
29 | CC(NCc1cccc(OCc2ccccc2)c1)C(O)c1ccccc1 (configuration not stated) | 63.5
30 | Cn1c(Cc2ccccc2)nnc1SCc1ccc(C(=O)O)cc1 | -12
31 | COn1c2c(c3c4no[n+]([O-])c4ccc31)CCCC2 | -5.21
32 | CCOC(=O)c1c(C)n(OC)c2ccc3c(no[n+]3[O-])c12 | -0.23
33 | CCCCC(=O)Nc1c2c(nn1-c1cccc(C)c1C)CS(=O)(=O)C2 | -2.3
34 | COc1cc(C(=O)NCc2ccccn2)ccc1OCc1c(C)noc1C | -3.19
35 | O=C1N(CCCN2C(=O)C3(OCCO3)c3ccccc32)c2ccccc2C12OCCO2 | 0.91
36 | C=CCN1C(=O)C2(NC(=O)c3ccccc3N2)c2ccccc21 (configuration not stated) | -5.15
37 | C=CCN1C(=O)C2(OCCCO2)c2ccccc21 | 11.8
38 | O=C1N(CCCCN2C(=O)C3(OCCO3)c3ccccc32)c2ccccc2C12OCCO2 | 5.68
39 | COc1ccccc1C(=O)N1CCN(C2CCN(Cc3ccccc3)CC2)CC1 | -21.9
40 | COc1ccc(OC(C)C(=O)NC(C)c2ccccc2)cc1 (configuration not stated) | -7.62
41 | O=C1CCCC(O)=C1C=Nc1cccc(C(F)(F)F)c1 | -1.35
42 | O=C1CCCC(O)=C1C=Nc1ccc(O)cc1 | 17.3
43 | CC(C)CN(C(=O)COC(=O)c1ccccn1)c1c(N)n(Cc2ccccc2)c(=O)[nH]c1=O | -2.29
44 | CCOC(=O)C1=NN(c2ccccc2)C(c2ccccc2)CC1=O (configuration not stated) | 12.4
45 | C=CCOc1ccc(C2CC(C)=NN2c2ccccc2)cc1 (configuration not stated) | 35.9
46 | Cc1ccc(C)c(S(=O)(=O)N2CCN(C(=O)CCC(=O)NCc3ccc(Cl)cc3)CC2)c1 | 6.7
47 | NC(=O)c1ccc(NC(=O)COC(=O)C2CC(=O)N(Cc3ccccc3)C2)cc1 (configuration not stated) | -1.36
48 | Cc1nn2c(NCCCN(C)C)c3c(nc2c1-c1ccccc1)CCCC3 | 73.4

Row | Compound | inhibition [%]
49 | Cc1nn2c(NCCCN(C)C)c3c(nc2c1-c1ccccc1)CCC3 | -10.7
50 | CCO/C=C1/C(=O)N(C(C)=O)c2ccccc21 | -5.81
51 | Cc1cccc(-c2nnc(-c3ccccc3)o2)c1 | 79.9
52 | COc1ccc(-c2nnc(-c3cccs3)o2)cc1OC | 60.7
53 | c1ccc(-c2nnc(-c3ccccc3)o2)cc1 | 66.5
54 | COc1ccccc1-c1nnc(-c2ccc(N3CCOCC3)cc2)o1 | 18.5
55 | Fc1ccc(-c2nnc(-c3ccc(Cl)cc3)o2)cc1 | 72.1
56 | COc1ccc(-c2nnc(-c3ccc(F)cc3)o2)cc1 | 76.7
57 | Cc1ccc(-c2nnc(-c3ccccc3Br)o2)cc1 | 78.7
58 | CN(C)c1ccc(-c2nnc(-c3cccs3)o2)cc1 | 48.7
59 | Cc1cc(=O)oc2ccc(OC(C)C(=O)O)cc12 (configuration not stated) | -4.21
60 | Cn1cc(C(=O)C(=O)N2CCCC2)c2ccccc21 | -3.83
61 | Cc1nc(N/N=C/c2ccccc2)nc(N(C)c2ccccc2)c1[N+](=O)[O-] | -0.99
62 | CC(=O)Nc1ccc(Nc2nc(C)c([N+](=O)[O-])c(N(C)c3ccccc3)n2)cc1 | 71.5
63 | CC(=O)c1cccc(OCc2cc(C(=O)NCc3nc(C)c(C)s3)no2)c1 | -3.04
64 | COc1ccc(NC(=O)COc2ccc(C(=O)NCc3cccnc3)cc2OC)cc1 | 10.8
65 | O=C(O)c1c2c(nc3ccccc13)-c1ccccc1CC2 | -7.78
66 | O=C(OCC(=O)N1CCCCC1)c1ccc2ccccc2n1 | 50
67 | O=C(OCC(=O)N1CCN(c2ccccc2)CC1)c1ccccn1 | -2.7
68 | O=C(OCC(=O)N1CCN(c2ccccc2)CC1)c1ccc(Cl)nc1 | 60.4
69 | O=C(OCC(=O)N1CCCC1)c1cnc(Cl)c(Cl)c1 | 7.3
70 | Clc1ccc(N2CCN(c3ccnc(Cl)n3)CC2)cc1 | 53
71 | COCCCNC(=O)c1c(N)n(-c2ccc3c(c2)OCO3)c2nc3ccccc3nc12 | -12.5
72 | O=C(NC1CCCCC1)c1cc(-c2ccc(Cl)cc2)on1 | -0.38
